Holding throughout (details): 10 µM; exposure time 6 h
Experiment [1] deals with Danio rerio larvae (5 dpf). The experiment in a line: difference in excitability vs DMSO (percentage points); higher = more excitable than DMSO. The procedure, abridged:
(§1)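 Wild-type zebrafish larvae at 5 dpf were kept in 96-well plates and exposed for 6 h to 100 µL egg water holding library compound at a final concentration of 10 µM. From 3 h into exposure, the plates were held at 28.5 ℃ and photographed every 6 s through a 3-h programme of moving lines and 100 ms, 400Hz tones. Each behaviour was scored by Z-LaP Tracker, a DeepLabCut model, and averaged over 48 larvae per compound. Every value gives the compound mean minus the vehicle control mean, in percentage points.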

In experiment [2] the test system is Danio rerio larvae (5 dpf). The experiment in a line: difference in startle response vs DMSO (percentage points); higher = stronger startle than DMSO. The gist of the method: as §1
In experiment [3] the test system is Danio rerio larvae (5 dpf). In words: difference in activity during first hour vs DMSO (percentage points); higher = more activity than DMSO. The gist of the method: as §1
The subject of experiment [4] is Danio rerio larvae (5 dpf). The experiment in a line: difference in habituation to acoustic stimuli vs DMSO (percentage points); higher = more habituation than DMSO. The procedure, abridged:
as §1

In experiment [5] the test system is Danio rerio larvae (5 dpf). The experiment in a line: difference in combined optomotor response to red, green and blue moving lines vs DMSO (percentage points); higher = stronger optomotor response than DMSO. The gist of the method:
as §1

This note sets out measurements from the supplement of paper PMC10515830.

Structures are written as SMILES. Structures can show the parent of a compound that is named as a salt.

For the compound `N[C@@H]1C[C@H]1c1ccccc1` [Tranylcypromine (hydrochloride)], in experiment [1], the difference in excitability is -4.31. Moreover, in experiment [2], the “difference in startle response” value was -7.1. The “difference in activity during first hour” value in experiment [3] is -15.2. Further, the “difference in habituation to acoustic stimuli” value (“difference in habituation” for short) in experiment [4] is -1.86. In addition, the difference in experiment [5] is 1.86.
On to `C=C1C[C@@H]2[C@H](CC[C@]3(C)C(=O)CC[C@@H]23)[C@@]2(C)C=CC(=O)C=C12` [Exemestane], for which, in experiment [1], the difference in excitability was found to be 14.1. Besides, the “difference in startle response” value in experiment [2] came to 0.844. For the same compound, the “difference in activity during first hour” value in experiment [3] is -8.29. In addition, the “difference in habituation” value in experiment [4] is -0.126. In experiment [5], the difference came out at 3.59.
Compound `C[C@]12CC[C@H](O)CC1=CC[C@@H]1[C@@H]2CC[C@]2(C)C(=O)CC[C@@H]12` [Dehydroepiandrosterone] came in with a difference in excitability in experiment [1] of 19. For the same compound, the “difference in startle response” value in experiment [2] is -2.18. For the same compound, the “difference in activity during first hour” value in experiment [3] is -15.8. Besides, the “difference in habituation” value in experiment [4] came out at 1.51. Moreover, in experiment [5], the difference was determined as 6.05.
In the same order, the values of `O=C1CC[C@@]2(O)[C@H]3Cc4ccc(O)c5c4[C@@]2(CCN3CC2CC2)[C@H]1O5` [Naltrexone (hydrochloride)] are 12.7, 5.18, 13.3, 2.13 and 7.87.
For `NCC1(CC(=O)O)CCCCC1` [Gabapentin], in that order: -1.43, 8.77, 13.9, 2.43 and 6.89.
As for `C[N+]1(C)[C@@H]2C[C@@H](OC(=O)[C@H](CO)c3ccccc3)C[C@H]1[C@@H]1O[C@@H]12` [Methylscopolamine (bromide)], the difference in excitability in experiment [1] is -2.02. Further, the “difference in startle response” value in experiment [2] is 0.0162. In experiment [3], the “difference in activity during first hour” value was -10. Besides, the “difference in habituation” value in experiment [4] was -2.49. Besides, the difference in experiment [5] is 0.657.
`COc1cc2c(cc1OC)C1CC(=O)C(CC(C)C)CN1CC2` (stereo not given) [Tetrabenazine]: the difference in excitability in experiment [1] is 25.1. Further, in experiment [2], the “difference in startle response” value is 3.39. Moreover, in experiment [3], the “difference in activity during first hour” value worked out at 9.5. Also, the “difference in habituation” value in experiment [4] was -2.68. For the same compound, in experiment [5], the difference was -3.98.
`COc1ccc2c(c1)[C@]13CCCC[C@@H]1[C@H](C2)N(C)CC3` [Dextromethorphan (hydrobromide hydrate)] came in with a difference in excitability in experiment [1] of 18.6. Further, the “difference in startle response” value in experiment [2] came out at 1.65. Moreover, in experiment [3], the “difference in activity during first hour” value was -16. Besides, in experiment [4], the “difference in habituation” value was -4.55. Besides, in experiment [5], the difference was -8.83.
